Assay outcomes from PubChem.
VDR inhibitor: Inhibitors of the vitamin D receptor (VDR): qHTS; 400,000 compounds, 0.93% hits; AID 504847, 2011; Vitamin D3 receptor (Homo sapiens), P11473; Potency, µM, most hits filed as inhibitors; VDR-SRC2-3 peptide fluorescence polarization, 2 h
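FP read-out; VDR + SRC2-3 coactivator peptide; 23 nl compound by pintool; 2 h RT incubation; reagents held at 4 deg C, protected from light.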
CBFb-RUNX1 inh: qHTS Assay for Compounds Blocking the Interaction Between CBF-beta and RUNX1 for the Treatment of Acute Myeloid Leukemia. AlphaScreen CBFb-His/RUNX1-biotin binding, biochemical. Potency, µM (titrated, usually from 59.8 µM), actives largely listed as inhibitors. 230,000 tested, under 10 active. AID 1477, 2009
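Room-temperature protein-protein interaction test with 30 nM each of His-tagged CBF-beta and biotinylated RUNX1, 15 min with compound, then 90 min with nickel plus streptavidin beads. Signal read in AlphaScreen mode.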
KCNH2 WT inh: qHTS for Inhibitors of KCHN2 3.1: Wildtype qHTS | Voltage-gated inwardly rectifying potassium channel KCNH2 (Homo sapiens), Q12809 | U2OS, BacMam KCNH2, thallium flux FluxOr; hits give low values | activity change, % at 1.84 µM | 340,000 compounds, 0.37% hits | AID 720551, 2013;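 active = maximum activity change below -70%; inconclusive = maximum activity change between -70% and -50%; inactive = maximum activity change above -50%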
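U2OS cells were transduced with wild-type KCNH2 virus (2.03 x 10^8 / mL) for 4 h at room temperature, then cultured overnight at 37 C. Thallium flux was read with FluxOr dye. Rate constants were normalized to DMSO controls.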
KCNH2 3.1 inh: qHTS for Inhibitors of KCHN2 3.1: Mutant qHTS; Potassium voltage-gated channel subfamily H member 2, brain isoform KCNH2 3.1 (human); activity change, % (tested at about 1.8 µM); 340,000 compounds, 0.95% hits; U2OS KCNH2 3.1, thallium flux FluxOr; hits give low values;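 active = maximum activity change below -70%; inconclusive = maximum activity change from -70% to -50%; inactive = maximum activity change above -50%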;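 note: thallium influx rate constant from kinetic fluorescence after stimulation buffer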
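FluxOr-based Tl+ influx in U2OS cells transduced with KCNH2 3.1 virus; rate constants normalized to DMSO controls.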
PLK1 PBD inh: qHTS for Inhibitors of PLK1-PDB (polo-like kinase 1 - polo-box domain): Primary Screen; Serine/threonine-protein kinase PLK1 (Homo sapiens), P53350; Plk1 PBD binding of FITC phosphopeptide, fluorescence polarization; Potency, µM, actives largely listed as inhibitors; 360,000 compounds, 2.8% hits; note: series mostly up to about 57 µM; nearly all actives have a fitted effect of over 65% in size
Target sequence (P53350 whole entry, looked up, the tested form may be a part): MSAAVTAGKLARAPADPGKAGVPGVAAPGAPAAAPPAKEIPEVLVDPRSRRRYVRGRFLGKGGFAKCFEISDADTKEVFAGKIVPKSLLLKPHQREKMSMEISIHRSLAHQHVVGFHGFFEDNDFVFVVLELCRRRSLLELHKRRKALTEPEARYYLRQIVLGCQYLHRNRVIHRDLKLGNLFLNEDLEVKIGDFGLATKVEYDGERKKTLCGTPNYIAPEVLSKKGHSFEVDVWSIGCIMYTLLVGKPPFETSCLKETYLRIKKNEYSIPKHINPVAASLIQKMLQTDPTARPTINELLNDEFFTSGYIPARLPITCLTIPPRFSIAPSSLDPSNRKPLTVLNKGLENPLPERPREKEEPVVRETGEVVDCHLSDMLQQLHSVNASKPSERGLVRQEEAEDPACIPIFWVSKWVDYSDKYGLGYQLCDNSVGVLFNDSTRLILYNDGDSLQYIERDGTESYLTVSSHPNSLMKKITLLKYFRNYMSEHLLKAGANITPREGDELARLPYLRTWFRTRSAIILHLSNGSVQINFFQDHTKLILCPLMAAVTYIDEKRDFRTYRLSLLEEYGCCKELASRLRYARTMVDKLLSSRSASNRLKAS
MBNL1-CUG inh: qHTS Assay for Inhibitors of MBNL1-poly(CUG) RNA binding | Muscleblind-like protein 1 (Homo sapiens), Q9NR56 | TR-FRET MBNL1-His/biotin-(CUG)12 binding, 665/545 ratio | Potency, µM (top dose mostly 57.5 µM), hits mostly inhibitors | 280,000 compounds, 0.036% hits | AID 2675, 2010; active = well fitted inhibition curve with a large enough effect in the signal ratio, with a control signal flat, not every such curve was filed as active; inconclusive = small, poorly fitted or top-dose-only effect, or effect the other way, or a change in a side signal; inactive = no such curve, though single readings can be large or run the other way; the % refers to the signal ratio
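Compound titration spanned 92 nM–58 uM against the MBNL1-His/biotin-(CUG)12 complex. After 60 min at room temperature with 5 nM streptavidin-XL665 and 0.055 ng/ul terbium anti-His, ratiometric 665/545 nm emission (Ex 340 nm) normalized to controls.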
Hits are given with their value; – = inactive; ? = inconclusive; · = not tested or not shown. A selection: hits, their analogues and other compounds. The true share with any hit is near 3.8%. Unless noted, calls come from the whole dose curve; as a rule, active = well fitted curve in the direction sought with a large enough effect; inconclusive = small, poorly fitted or top-dose-only effect, or another doubt; inactive = no such curve, though single readings can be large; an effect the other way counts as inactive or inconclusive.

SMILES | VDR inhibitor | CBFb-RUNX1 inh | KCNH2 WT inh | KCNH2 3.1 inh | PLK1 PBD inh | MBNL1-CUG inh
C/C(=N\O)C(=O)NCc1ccncc1 | – | – | – | – | – | –
COc1ccc(OC)c(-c2cc(C3CCN(c4ncccc4[N+](=O)[O-])CC3)[nH]n2)c1 | – | – | – | – | – | ?
COc1cc(NC(=O)COC(=O)CNC(=O)c2ccc(C)s2)cc(OC)c1 | – | – | – | – | 23.8µM | –
O=C(O)c1ccc(Cl)cc1Nc1nc2cc(Cl)ccc2o1 | ? | · | – | – | 18.9µM | –
Cc1cc(=O)nc2c3ccccc3n(C(C)C(=O)NCCC(C)C)n12 (stereo unspecified) | – | – | – | – | 27µM | –
CCOC(=O)c1c(C)[nH]c(C)c1S(=O)(=O)N(C)CC(=O)Nc1cccc(C(F)(F)F)c1 | – | · | · | · | · | ·
CN(C)c1oc(/C=C/c2ccc(F)cc2)nc1C#N | – | · | · | · | · | ·
COC(=O)c1c(-c2ccc(C)cc2)csc1NC(=O)C1CC=CCC1C(=O)O (stereo unspecified) | – | – | – | – | ? | ·
O=C(NC1CCCCCCC1)c1ccc2c(c1)OCO2 | – | – | – | – | – | –
CC(C)N(CCCNC(=O)CC1Oc2ccccc2NC1=O)Cc1ccccc1 (stereo unspecified) | – | – | – | – | 26.7µM | –
O=C(CCCCCBr)N1CCC(CC2CC(c3cccc(Br)c3)=NO2)(C(=O)NCC2CCCCC2)CC1 (stereo unspecified) | – | · | – | – | – | –
CSc1nc(O)c(C(c2ccc(O)cc2)c2c(O)nc(SC)[nH]c2=O)c(=O)[nH]1 | ? | · | – | – | ? | –
CCOC(=O)c1ccc(CN(Cc2ccccc2)S(=O)(=O)c2ccc(C)cc2)cc1 | – | · | · | · | · | ·
C=CCn1c(SCC(=O)Nc2ccc(O)cc2)nc2sc(C)c(C)c2c1=O | – | · | – | – | ? | ·
COc1cc(C(=O)NCc2ccc3c(c2)CCN3C(=O)c2ccc(Cl)cc2)cc(OC)c1OC | – | · | · | · | · | ·
Cc1ccccc1NC(=O)CSc1nnc(-c2ccco2)c(-c2ccco2)n1 | ? | ? | – | – | 26.7µM | ?
CCOc1ccccc1OCc1nn2c(COc3ccccc3)nnc2s1 | 32µM | – | – | – | 4.7µM | –
COCc1ccc(O)c2ncccc12 | – | · | – | – | – | –
COc1cccc(C2=Nn3c(nnc3-c3cc(OC)ccc3OC)SC2)c1 | · | – | · | · | · | ·
CCOc1ccc(CCNC(=O)CCSCc2ccc(Cl)cc2)cc1OCC | – | · | · | · | · | ·
Cc1cc(NC(=O)c2ccccc2F)ncc1NC(=O)c1cccs1 | – | – | · | – | 8.44µM | –
COc1cc(NC(=O)CSc2nccc(C)n2)c(C(=O)O)cc1OC | – | – | – | – | – | –
Cc1cccc(OC(=O)c2snnc2C)c1C | – | · | · | · | · | ·
Cc1cc(C)cc(NC(=O)CNC(c2ccccc2)c2ccccc2)c1 | – | · | -70 | – | – | –
Cn1c(=O)c2sccc2n2c(CCCC(=O)NC3CCCCC3)nnc12 | – | · | · | · | · | ·
SMILES | VDR inhibitor | CBFb-RUNX1 inh | KCNH2 WT inh | KCNH2 3.1 inh | PLK1 PBD inh | MBNL1-CUG inh
c1ccc(C2Nc3cccc4cccc(c34)N2)cc1 | – | · | – | – | 26.7µM | –
CC1CCc2c(sc(NC(=O)Cn3nc(C(F)(F)F)c4c3CCCCC4)c2C#N)C1 (stereo unspecified) | – | – | – | – | 27µM | –
CN=c1scc(-c2cccs2)n1/N=C/c1ccc(O)c(O)c1O | ? | ? | – | · | 6.7µM | –
CCOC(=O)C1C(=O)N(C(=O)c2cncc(Br)c2)CC1c1ccccc1 (stereo unspecified) | ? | – | – | – | 2.99µM | –
COc1ccccc1-n1cnnc1SCC(=O)Nc1cc(C(C)(C)C)nn1-c1ccccc1 | – | – | – | – | 3.4µM | –
Cc1ccc(O)c2ncccc12 | – | · | · | · | · | ·
